Measurements: the supplement of paper PMC10849652
The full data set covers some 7,900 targets. This sample favours those with a hit. About 0.6% of all pairs of compound and target were hits.

These targets were tested with c1ccc([C@@H]2C[C@H]2NC2CCNCC2)cc1 (assay: log2 fold change, soluble protein after heating vs DMSO (PISA); higher = thermal stabilisation; K562 cells, 10 uM, 30 min; active = over 0.2 and 3.5 SD of the protein, either way, in both replicates (recomputed)).
Outline: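 K562 cells at 2×10^6 cells/mL were treated for 30 min with 10 μM compound, and aliquots were heated for 3 min over 48°C-58°C before pooling. Extraction used PBS with 0.5% NP-40 at 4°C, and soluble protein was the supernatant after 21,000xg for 90 min, measured by TMTpro 16plex LC-MS/MS with channel sums equalised. Thermal stability values, relative to control samples and from duplicates, are log2 fold changes.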

Sequence of UniProt O15460 (O15460 whole entry, looked up): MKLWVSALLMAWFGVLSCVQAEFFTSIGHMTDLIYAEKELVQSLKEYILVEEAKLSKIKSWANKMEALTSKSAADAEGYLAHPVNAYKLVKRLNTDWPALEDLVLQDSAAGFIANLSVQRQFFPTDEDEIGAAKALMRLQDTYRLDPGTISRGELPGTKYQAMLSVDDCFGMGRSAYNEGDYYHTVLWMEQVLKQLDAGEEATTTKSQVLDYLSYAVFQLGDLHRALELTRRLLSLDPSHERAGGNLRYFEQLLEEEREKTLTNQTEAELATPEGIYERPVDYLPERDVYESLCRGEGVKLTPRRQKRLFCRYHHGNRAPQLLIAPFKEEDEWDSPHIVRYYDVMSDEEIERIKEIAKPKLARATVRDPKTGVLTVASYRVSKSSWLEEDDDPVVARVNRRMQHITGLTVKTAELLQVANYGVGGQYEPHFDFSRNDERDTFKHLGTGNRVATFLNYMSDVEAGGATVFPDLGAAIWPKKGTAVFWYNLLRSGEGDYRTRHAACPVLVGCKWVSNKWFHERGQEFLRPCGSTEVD
Sequence of UniProt Q9BWT6 (Q9BWT6 whole entry, looked up): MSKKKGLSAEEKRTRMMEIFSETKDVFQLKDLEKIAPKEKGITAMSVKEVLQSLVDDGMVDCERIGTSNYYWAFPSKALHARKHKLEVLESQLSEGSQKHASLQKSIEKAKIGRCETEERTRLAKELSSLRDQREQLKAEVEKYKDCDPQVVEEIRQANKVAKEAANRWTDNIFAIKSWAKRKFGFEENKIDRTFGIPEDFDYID
Sequence of UniProt P55209 (P55209 whole entry, looked up): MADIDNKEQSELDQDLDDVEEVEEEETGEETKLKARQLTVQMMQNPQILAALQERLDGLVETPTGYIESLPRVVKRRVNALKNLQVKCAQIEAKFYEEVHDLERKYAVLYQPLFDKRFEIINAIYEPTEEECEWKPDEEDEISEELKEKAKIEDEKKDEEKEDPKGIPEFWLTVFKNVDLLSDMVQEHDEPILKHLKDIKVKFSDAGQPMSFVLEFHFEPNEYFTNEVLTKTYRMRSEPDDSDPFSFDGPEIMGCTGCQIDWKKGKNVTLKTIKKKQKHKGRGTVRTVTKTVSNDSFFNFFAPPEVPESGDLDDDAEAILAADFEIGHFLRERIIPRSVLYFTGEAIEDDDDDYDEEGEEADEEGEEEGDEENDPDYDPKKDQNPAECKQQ
Sequence of UniProt Q8WV92 (Q8WV92 whole entry, looked up): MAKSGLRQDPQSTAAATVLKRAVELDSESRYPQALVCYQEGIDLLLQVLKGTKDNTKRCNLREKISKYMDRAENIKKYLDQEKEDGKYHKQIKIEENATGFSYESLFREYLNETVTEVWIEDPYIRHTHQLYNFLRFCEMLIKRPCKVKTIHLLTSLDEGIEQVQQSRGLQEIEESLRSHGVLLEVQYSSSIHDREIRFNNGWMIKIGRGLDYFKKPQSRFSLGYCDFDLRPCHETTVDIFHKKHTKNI
Sequence of UniProt Q96PU5 (Q96PU5 whole entry, looked up): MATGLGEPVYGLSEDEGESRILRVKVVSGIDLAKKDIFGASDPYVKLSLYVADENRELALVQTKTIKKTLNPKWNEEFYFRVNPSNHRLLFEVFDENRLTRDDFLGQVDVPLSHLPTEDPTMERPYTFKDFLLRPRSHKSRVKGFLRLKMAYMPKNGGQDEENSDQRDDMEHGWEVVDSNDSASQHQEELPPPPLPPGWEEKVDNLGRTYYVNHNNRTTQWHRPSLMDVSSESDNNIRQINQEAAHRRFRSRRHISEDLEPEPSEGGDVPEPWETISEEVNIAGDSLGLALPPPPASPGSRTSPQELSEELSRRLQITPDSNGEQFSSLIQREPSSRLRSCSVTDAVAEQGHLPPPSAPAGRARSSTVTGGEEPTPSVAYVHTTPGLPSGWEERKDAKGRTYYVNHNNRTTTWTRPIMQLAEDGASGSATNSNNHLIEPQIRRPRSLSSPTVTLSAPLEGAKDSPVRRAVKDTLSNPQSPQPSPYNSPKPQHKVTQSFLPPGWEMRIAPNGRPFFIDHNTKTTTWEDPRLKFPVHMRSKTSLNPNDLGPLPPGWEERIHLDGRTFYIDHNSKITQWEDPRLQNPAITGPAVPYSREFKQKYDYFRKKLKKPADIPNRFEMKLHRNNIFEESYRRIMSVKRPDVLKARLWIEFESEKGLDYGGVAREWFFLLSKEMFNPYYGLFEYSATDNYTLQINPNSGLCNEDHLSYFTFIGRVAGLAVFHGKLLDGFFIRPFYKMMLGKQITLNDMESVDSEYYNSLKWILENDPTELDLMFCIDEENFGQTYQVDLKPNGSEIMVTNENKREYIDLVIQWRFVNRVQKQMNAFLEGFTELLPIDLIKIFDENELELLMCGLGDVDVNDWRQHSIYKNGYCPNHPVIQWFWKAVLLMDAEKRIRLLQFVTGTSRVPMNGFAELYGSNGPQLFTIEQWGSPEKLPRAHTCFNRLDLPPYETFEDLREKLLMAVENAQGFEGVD
Sequence of UniProt O60361 (O60361 whole entry, looked up): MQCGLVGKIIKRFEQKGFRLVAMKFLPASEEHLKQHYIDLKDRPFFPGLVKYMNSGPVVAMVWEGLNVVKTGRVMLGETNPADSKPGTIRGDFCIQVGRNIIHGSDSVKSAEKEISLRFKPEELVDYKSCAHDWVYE
Sequence of UniProt P49116 (P49116 whole entry, looked up): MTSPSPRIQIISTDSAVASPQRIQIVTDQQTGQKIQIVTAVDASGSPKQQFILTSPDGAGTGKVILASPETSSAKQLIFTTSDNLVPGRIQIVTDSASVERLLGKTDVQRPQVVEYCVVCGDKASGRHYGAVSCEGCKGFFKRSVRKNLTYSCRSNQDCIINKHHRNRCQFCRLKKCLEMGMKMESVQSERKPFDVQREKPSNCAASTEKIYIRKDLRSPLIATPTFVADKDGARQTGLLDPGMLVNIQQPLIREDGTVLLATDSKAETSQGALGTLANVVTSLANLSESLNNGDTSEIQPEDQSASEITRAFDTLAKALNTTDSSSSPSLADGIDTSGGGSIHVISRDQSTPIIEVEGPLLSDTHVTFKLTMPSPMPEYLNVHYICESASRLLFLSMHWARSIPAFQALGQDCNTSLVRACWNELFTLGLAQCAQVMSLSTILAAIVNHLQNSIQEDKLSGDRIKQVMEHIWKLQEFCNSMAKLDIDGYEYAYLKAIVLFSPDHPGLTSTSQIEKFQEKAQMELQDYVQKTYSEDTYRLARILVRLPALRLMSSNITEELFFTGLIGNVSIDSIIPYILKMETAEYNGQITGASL
Sequence of UniProt Q99747 (Q99747 whole entry, looked up): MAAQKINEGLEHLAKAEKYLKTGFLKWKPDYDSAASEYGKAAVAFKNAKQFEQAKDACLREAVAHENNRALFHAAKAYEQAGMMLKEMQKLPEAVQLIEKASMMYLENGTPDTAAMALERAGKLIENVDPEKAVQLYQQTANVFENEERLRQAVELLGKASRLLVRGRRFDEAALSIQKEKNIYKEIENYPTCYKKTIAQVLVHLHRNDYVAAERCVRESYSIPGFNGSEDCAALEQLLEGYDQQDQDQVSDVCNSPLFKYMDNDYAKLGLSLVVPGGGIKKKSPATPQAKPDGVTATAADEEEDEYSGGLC
Sequence of UniProt P55786 (P55786 whole entry, looked up): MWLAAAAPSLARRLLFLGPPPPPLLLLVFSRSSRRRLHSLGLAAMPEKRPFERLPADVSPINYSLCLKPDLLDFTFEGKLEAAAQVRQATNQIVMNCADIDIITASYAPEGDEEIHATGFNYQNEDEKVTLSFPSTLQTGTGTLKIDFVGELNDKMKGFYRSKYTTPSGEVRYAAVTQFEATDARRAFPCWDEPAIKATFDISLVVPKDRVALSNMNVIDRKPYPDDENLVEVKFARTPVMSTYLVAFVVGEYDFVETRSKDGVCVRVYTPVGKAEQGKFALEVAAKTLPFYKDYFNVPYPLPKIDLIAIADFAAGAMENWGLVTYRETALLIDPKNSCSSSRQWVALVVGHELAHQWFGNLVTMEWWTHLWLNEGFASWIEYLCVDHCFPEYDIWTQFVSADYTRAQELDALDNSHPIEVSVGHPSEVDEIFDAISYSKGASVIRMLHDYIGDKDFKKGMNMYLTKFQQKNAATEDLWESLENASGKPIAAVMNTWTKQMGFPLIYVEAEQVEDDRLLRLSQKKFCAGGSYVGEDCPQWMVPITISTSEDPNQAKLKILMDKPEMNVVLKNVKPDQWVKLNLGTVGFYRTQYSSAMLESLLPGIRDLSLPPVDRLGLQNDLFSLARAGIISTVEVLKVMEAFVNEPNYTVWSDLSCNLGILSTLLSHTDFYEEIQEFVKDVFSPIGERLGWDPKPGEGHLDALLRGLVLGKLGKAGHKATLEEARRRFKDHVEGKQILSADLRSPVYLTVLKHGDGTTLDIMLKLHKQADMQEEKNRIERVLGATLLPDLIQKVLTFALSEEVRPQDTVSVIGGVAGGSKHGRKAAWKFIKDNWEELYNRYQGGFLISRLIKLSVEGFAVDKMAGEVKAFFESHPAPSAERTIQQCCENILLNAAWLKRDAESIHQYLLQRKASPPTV

Row | Target | log2 fold change
1 | NR2C2 isoform 2 (UniProt P49116) | 0.024 (inactive)
2 | NAPG (UniProt Q99747) | -0.077 (inactive)
3 | P4HA2 (UniProt O15460) | -0.043 (inactive)
4 | NEDD4L (UniProt Q96PU5) | 0.027 (inactive)
5 | NPEPPS (UniProt P55786) | -0.051 (inactive)
6 | MRPS33 (UniProt Q9Y291) | -0.002 (inactive)
7 | NA, A0A096LPI6 | 0.023 (inactive)
8 | MRPS5 (UniProt P82675) | -0.077 (inactive)
9 | NME2P1 (UniProt O60361) | -0.004 (inactive)
10 | OXA1L (UniProt Q15070) | 0.009 (inactive)
11 | MITD1 (UniProt Q8WV92) | 0.06 (inactive)
12 | MND1 (UniProt Q9BWT6) | 0.102 (inactive)
13 | NAP1L1 (UniProt P55209) | 0.009 (inactive)
